For orientation: AC50 means the concentration at which the activity in the assay is half-maximal.

The values that follow come from PubChem BioAssay (EPA / NIEHS).

Assay [1] is described as follows: ATG_PBREM_CIS: Attagene CIS-FACTORIAL HepG2 Assay for human Phenobarbital-responsive Enhancer Module (PBREM) (AID 2282955). As to conditions: HepG2 PBREM cis-reporter, Attagene multiplexed transcription; actives raise or lower the signal. In outline:
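Readout: reporter mRNA, fluorescent RT-PCR fragments separated by capillary electrophoresis. System: HepG2 transiently transfected with cis-regulated reporter units. Exposure: 24 h. Analysis: bidirectional, DMSO baseline.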

Assay [2] has as its target Paired box protein Pax-6 (Homo sapiens) (UniProt P26367). Description: ATG_Pax6_CIS: Attagene CIS-FACTORIAL HepG2 Assay for human Paired Box 6 (PAX6) (AID 2282956). As to conditions: HepG2 CIS-FACTORIAL PAX6 reporter transcription, RNA readout; actives raise or lower the signal. In outline: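 DMSO-referenced bidirectional fits of reporter mRNA fluorescence; HepG2 with transient cis-promoter MRTUs, 24 h post-dose, RT-PCR plus capillary electrophoresis detection.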

Assay [3] can be described thus: ATG_PXRE_CIS: Attagene CIS-FACTORIAL HepG2 Assay for human Pregnane X Receptor Element (PXRE) (AID 2282957). As to conditions: HepG2 Attagene CIS-FACTORIAL PXRE reporter, mRNA; actives raise or lower the signal. In outline: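 Bidirectional activity, baselined to DMSO, derived from reporter mRNA fluorescence (RT-PCR plus capillary electrophoresis) in HepG2 cells bearing cis-promoter reporter units, 24 h exposure.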

Assay [4] is described as follows: ATG_RORE_CIS: Attagene CIS-FACTORIAL HepG2 Assay for human RAR-related Orphan Receptor Element (RORE) (AID 2282959). As to conditions: HepG2 Attagene cis-factorial RORE reporter, mRNA; actives raise or lower the signal. In outline:
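Measured here: transcript induction of a cis-regulated reporter in HepG2 cells transiently transfected via FuGene 6. After 24 h, RNA was processed by RT-PCR and fluorescent capillary electrophoresis; DMSO defined baseline activity.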

Assay [5] is described as follows: ATG_Sox_CIS: Attagene CIS-FACTORIAL HepG2 Assay for human SRY-box transcription factor (SOX) (AID 2282960). Conditions: HepG2 Attagene cis-factorial SOX reporter, mRNA; actives raise or lower the signal. In outline:
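Using transiently transfected HepG2 cells, reporter transcription driven by cis elements was assessed 24 h after dosing. Signal was fluorescence of capillary-separated RT-PCR products, with DMSO defining baseline activity.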

Assay [6] concerns the target Transcription factor Sp1 (Homo sapiens) (UniProt P08047). Description: ATG_Sp1_CIS: Attagene CIS-FACTORIAL HepG2 Assay for human Specificity Protein 1 (Sp1) (AID 2282961). As to conditions: HepG2 Sp1 cis-reporter transcription, actives raise or lower the signal. In outline: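 After transient transfection of HepG2 cells with cis-promoter reporter units and 24 h chemical treatment, reporter transcripts were quantified by RT-PCR and capillary electrophoresis fluorescence. Gain- and loss-of-signal fitted against DMSO.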

Assay [7] is described as follows: ATG_SREBP_CIS: Attagene CIS-FACTORIAL HepG2 Assay for human Sterol Regulatory Element Binding (SREBP) (AID 2282962). As to conditions: HepG2 Attagene cis-factorial SREBP reporter, mRNA; actives raise or lower the signal. In outline:
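In this cis-format assay, HepG2 liver cells express reporters controlled by promoter elements responsive to native transcription factors. Exposure lasts 24 h; reporter mRNA fluorescence from capillary electrophoresis gives the signal, fitted bidirectionally against DMSO.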

Assay [8] addresses Signal transducer and activator of transcription 3 (Homo sapiens) (UniProt P40763). Description: ATG_STAT3_CIS: Attagene CIS-FACTORIAL HepG2 Assay for human Signal Transducer and Activator of Transcription 3 (STAT3) (AID 2282963). As to conditions: HepG2, Attagene cis-factorial STAT3 reporter transcription; actives raise or lower the signal. In outline:
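Cis-factorial format: endogenous transcription factors in HepG2 drive transfected reporter units. After 24 h treatment, reporter RNA was reverse-transcribed, amplified, FAM-labelled and HpaI-digested before CE analysis; activity scored in both directions against DMSO.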

A short description of assay [9]: ATG_TCF_b_cat_CIS: Attagene CIS-FACTORIAL HepG2 Assay for human T-Cell-Factor with beta-catenin (TCF/b-cat) (AID 2282965). Conditions: HepG2 TCF/beta-catenin cis-reporter transcription, actives raise or lower the signal. In outline:
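Endogenous transcription factor activity is captured through cis-promoter reporter constructs transiently introduced into human HepG2 liver cells. Induced reporter mRNA is measured after 24 h and fitted bidirectionally relative to DMSO.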

A short description of assay [10]: ATG_TAL_CIS: Attagene CIS-FACTORIAL HepG2 Assay for human TAL Basal Promoter (AID 2282966).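 Further: background control endpoint measuring basal TAL promoter reporter mRNA not a specific factor.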 Conditions: HepG2 Attagene cis-factorial TAL promoter reporter; actives raise or lower the signal. In outline: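 Human hepatoma HepG2 cells, transfected with promoter-regulated reporter units, were treated 24 h. Reporter transcript levels, measured through RT-PCR and capillary electrophoresis, were fitted for gain or loss relative to DMSO.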

The nature of assay [11]: ATG_TGFb_CIS: Attagene CIS-FACTORIAL HepG2 Assay for human Transforming Growth Factor (TGF) (AID 2282967). As to conditions: HepG2 Attagene CIS TGFb reporter, mRNA transcription; actives raise or lower the signal. In outline:
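Multiplexed cis-reporter HepG2 system, 24 h treatment; mRNA induction read by fluorescence after RT-PCR and CE; DMSO negative control, bidirectional curve fitting.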

Assay [12] in a line: ATG_VDRE_CIS: Attagene CIS-FACTORIAL HepG2 Assay for human Vitamin D Receptor Element (VDRE) (AID 2282968). As to conditions: HepG2 VDRE cis-reporter transcription, actives raise or lower the signal. In outline:
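Measures endogenous factor activity through cis-element-driven reporter transcripts in transiently transfected HepG2. Cells are treated 24 h; reporter mRNA is quantified by RT-PCR and capillary electrophoresis; fitting is bidirectional.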

Assay [13] has as its target X-box-binding protein 1 (Homo sapiens) (UniProt P17861). Description: ATG_Xbp1_CIS: Attagene CIS-FACTORIAL HepG2 Assay for human X-box Binding Protein 1 (XBP1) (AID 2282972). As to conditions: HepG2 XBP1 cis-element reporter, Attagene multiplex; actives raise or lower the signal. In outline: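 Changes in reporter transcript abundance, read by RT-PCR and capillary electrophoresis, reflect endogenous transcription factor activity. Transfected HepG2 cells received compound for 24 hours; DMSO defined baseline for bidirectional analysis.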

Assay [14] can be described thus: ATG_M_19_TRANS: Attagene TRANS-FACTORIAL HepG2 Assay for M19 Transcription Factor (Internal Marker) (AID 2282974; active means hit-call score of the fitted dose curve at least 0.9, where 1 is the maximum). As to conditions: HepG2 Attagene TRANS-FACTORIAL M19 internal marker reporter. In outline:
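Gain-of-signal in reporter mRNA, relative to DMSO, was scored from capillary electrophoresis fluorescence. HepG2 cells carried transiently transfected multiple reporter transcription units and were incubated with test chemicals for 24 h.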

A short description of assay [15]: ATG_GAL4_TRANS: Attagene TRANS-FACTORIAL HepG2 Assay for GAL4 (Internal Marker) (AID 2282976; active means hit-call score of the fitted dose curve at least 0.9, where 1 is the maximum). Conditions: HepG2 Attagene TRANS GAL4 internal marker reporter. In outline:
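Liver HepG2 line bearing multiplexed GAL4-UAS reporter constructs; 24 h chemical treatment. Transcripts were quantified as fluorescent fragments on capillary electrophoresis after RT-PCR and HpaI cut, with activity fitted upward from DMSO.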

Assay [16] can be described thus: ATG_TA_CIS: Attagene CIS-FACTORIAL HepG2 Assay for human TA Basal Promoter (AID 2282964). Conditions: HepG2 Attagene CIS-factorial TA basal promoter reporter; actives raise or lower the signal. In outline: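 Cis-factorial format in HepG2: reporters report endogenous factors, not chimeric Gal4 fusions. After 24 h treatment, reporter transcripts were measured by RT-PCR-capillary electrophoresis fluorescence, analysed bidirectionally versus DMSO.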

Assay [17] addresses Nuclear receptor subfamily 1 group I member 3 (Homo sapiens) (UniProt Q14994). Description: ATG_CAR_TRANS: Attagene TRANS-FACTORIAL HepG2 Assay for human Constitutive Androstane Receptor (CAR) (AID 2282969; active means hit-call score of the fitted dose curve at least 0.9, where 1 is the maximum;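 further: activators raise reporter mRNA above DMSO so AC50 marks induction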). As to conditions: HepG2 Attagene TRANS-FACTORIAL CAR reporter. In outline:
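Signal is reporter mRNA induction relative to DMSO, measured 24 h after dosing by RT-PCR with fluorescent primer extension and capillary electrophoresis. Human HepG2 liver cells carried transiently transfected chimeric NR-Gal4/GAL4-UAS reporter constructs.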

The target of assay [18] is Estrogen receptor (Homo sapiens) (UniProt P03372). Description: ATG_ERa_TRANS: Attagene TRANS-FACTORIAL HepG2 Assay for human Estrogen Receptor alpha (ERa) (AID 2282970; active means hit-call score of the fitted dose curve at least 0.9, where 1 is the maximum). Conditions: HepG2 Attagene TRANS ERa GAL4 reporter, mRNA. In outline: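 Signal derives from fluorescence of labelled reporter PCR fragments separated by capillary electrophoresis. HepG2 cells transiently carrying multiple GAL4-UAS reporter units were treated 24 hours, and induction above DMSO baseline was fitted as activity.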
Estrogen receptor (Homo sapiens), sequence (P03372 whole entry, looked up, the tested form may be a part): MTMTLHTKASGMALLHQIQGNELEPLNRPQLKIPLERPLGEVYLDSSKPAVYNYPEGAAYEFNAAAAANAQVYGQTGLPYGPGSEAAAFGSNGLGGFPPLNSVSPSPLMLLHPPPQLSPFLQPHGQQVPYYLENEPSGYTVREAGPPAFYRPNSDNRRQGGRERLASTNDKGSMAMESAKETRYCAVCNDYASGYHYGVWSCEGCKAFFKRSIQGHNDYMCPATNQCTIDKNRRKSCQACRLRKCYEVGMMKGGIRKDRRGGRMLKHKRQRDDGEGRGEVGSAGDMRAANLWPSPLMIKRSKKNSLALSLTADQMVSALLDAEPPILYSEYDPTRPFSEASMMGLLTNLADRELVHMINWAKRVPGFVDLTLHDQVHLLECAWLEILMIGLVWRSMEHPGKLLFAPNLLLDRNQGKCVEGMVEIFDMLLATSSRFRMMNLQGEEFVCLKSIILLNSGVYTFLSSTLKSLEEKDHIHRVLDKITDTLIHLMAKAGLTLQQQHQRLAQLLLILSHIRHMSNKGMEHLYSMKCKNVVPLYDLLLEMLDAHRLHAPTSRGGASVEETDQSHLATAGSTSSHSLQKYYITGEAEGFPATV

Records with an inconclusive call do not appear. The source made the active and inactive calls. How the source made its calls, unless noted: active means hit-call score of the fitted dose curve at least 0.9, where 1 is the maximum; inactive means score below 0.9.

Paired box protein Pax-6 (Homo sapiens), sequence (P26367 whole entry, looked up): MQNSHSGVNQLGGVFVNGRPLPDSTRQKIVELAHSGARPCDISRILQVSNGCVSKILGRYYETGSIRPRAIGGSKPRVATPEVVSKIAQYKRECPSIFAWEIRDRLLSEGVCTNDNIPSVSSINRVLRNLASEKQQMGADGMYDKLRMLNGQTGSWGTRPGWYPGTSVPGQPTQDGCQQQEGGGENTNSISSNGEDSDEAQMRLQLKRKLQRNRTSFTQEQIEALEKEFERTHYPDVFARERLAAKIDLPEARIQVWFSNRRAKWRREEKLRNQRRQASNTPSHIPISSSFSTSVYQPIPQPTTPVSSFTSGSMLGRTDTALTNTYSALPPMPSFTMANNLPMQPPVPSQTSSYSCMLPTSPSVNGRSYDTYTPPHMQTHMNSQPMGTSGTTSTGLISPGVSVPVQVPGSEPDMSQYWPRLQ
X-box-binding protein 1 (Homo sapiens), sequence (P17861 whole entry, looked up): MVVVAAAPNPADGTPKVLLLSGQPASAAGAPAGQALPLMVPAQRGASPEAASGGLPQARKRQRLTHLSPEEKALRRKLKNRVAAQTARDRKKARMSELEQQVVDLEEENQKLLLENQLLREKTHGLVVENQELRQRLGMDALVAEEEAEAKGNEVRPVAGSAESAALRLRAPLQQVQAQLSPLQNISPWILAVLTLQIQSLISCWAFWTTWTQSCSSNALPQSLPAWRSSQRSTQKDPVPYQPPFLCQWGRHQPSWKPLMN
Nuclear receptor subfamily 1 group I member 3 (Homo sapiens), sequence (Q14994 whole entry, looked up, the tested form may be a part): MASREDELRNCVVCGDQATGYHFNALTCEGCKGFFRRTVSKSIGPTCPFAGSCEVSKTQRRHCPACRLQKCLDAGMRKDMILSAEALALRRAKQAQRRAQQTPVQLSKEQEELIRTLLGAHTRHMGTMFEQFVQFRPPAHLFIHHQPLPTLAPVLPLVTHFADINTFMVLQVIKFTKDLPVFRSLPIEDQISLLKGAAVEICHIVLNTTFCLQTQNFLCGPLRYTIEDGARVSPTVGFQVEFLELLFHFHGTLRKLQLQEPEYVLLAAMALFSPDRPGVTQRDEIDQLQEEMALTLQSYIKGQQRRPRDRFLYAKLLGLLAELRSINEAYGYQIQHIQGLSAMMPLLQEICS
Signal transducer and activator of transcription 3 (Homo sapiens), sequence (P40763 whole entry, looked up): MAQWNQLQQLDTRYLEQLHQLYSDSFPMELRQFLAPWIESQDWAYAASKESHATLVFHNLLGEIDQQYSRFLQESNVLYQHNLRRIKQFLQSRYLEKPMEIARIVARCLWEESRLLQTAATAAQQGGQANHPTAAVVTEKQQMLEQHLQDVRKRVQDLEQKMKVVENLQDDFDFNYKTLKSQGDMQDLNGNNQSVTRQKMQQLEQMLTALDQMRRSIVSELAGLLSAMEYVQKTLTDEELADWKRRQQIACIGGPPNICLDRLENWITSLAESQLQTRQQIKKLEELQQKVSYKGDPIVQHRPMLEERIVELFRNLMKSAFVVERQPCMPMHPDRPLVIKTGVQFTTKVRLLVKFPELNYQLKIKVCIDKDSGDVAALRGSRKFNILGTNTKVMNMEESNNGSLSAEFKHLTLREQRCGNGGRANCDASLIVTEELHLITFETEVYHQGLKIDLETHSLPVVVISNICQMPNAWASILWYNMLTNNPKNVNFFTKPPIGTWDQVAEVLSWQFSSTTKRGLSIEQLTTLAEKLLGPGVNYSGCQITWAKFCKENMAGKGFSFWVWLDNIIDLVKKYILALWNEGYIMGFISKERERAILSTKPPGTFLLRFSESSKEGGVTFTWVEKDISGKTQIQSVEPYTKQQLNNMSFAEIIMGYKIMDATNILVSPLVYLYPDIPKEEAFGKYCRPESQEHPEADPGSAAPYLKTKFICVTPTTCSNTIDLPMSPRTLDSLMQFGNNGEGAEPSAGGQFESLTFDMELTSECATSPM
Transcription factor Sp1 (Homo sapiens), sequence (P08047 whole entry, looked up): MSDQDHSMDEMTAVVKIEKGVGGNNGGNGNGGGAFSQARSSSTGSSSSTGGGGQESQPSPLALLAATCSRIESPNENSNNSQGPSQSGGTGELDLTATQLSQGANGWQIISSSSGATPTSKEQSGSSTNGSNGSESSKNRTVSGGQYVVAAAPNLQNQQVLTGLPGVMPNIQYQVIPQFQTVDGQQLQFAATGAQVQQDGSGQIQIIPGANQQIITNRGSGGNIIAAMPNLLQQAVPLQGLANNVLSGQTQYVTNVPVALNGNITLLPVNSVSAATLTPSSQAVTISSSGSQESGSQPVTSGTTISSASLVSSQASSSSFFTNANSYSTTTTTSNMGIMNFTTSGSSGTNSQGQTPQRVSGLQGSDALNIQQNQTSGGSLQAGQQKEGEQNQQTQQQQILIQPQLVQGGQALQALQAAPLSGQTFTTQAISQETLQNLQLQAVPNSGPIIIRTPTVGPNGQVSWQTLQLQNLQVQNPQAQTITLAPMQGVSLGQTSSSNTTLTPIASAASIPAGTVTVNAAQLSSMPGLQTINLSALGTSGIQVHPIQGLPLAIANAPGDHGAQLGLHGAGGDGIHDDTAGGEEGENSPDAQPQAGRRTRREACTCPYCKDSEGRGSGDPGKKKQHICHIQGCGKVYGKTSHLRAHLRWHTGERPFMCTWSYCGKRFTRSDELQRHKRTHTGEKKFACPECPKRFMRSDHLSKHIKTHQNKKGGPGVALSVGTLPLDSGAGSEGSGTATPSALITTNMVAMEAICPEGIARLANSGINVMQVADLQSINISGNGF

Turning to `CCCCOCCOC(=O)COc1ccc(Cl)cc1Cl`, the outcome in [1], in [2], in assay [4], in assay [5], in assay [6] and in assay [7] was inactive. Also, the result in assay [8], in assay [9], in assay [10], in assay [11], in assay [12] and in assay [13] was inactive. Besides, the result in assay [14] and in assay [15] was inactive. In addition, the AC50 in [3] was 39.9 µM (active).

In the case of `CCCCC(C=O)CC` (stereo not drawn), the result in assay [1], in assay [2], in assay [3], in assay [4], in assay [5] and in assay [6] was inactive. Besides, the call in assay [7], in assay [8], in assay [16], in assay [9], in assay [10] and in [11] was inactive. Also, the result in [12], in [17], in assay [13], in assay [14] and in assay [15] was inactive.

For the compound `CCCCOC(=O)C(C)CC` (stereo not drawn), the result in assay [1], in [2], in assay [4], in assay [5], in assay [6] and in assay [7] was inactive. The outcome in assay [8], in [16], in assay [9], in [10], in assay [11] and in [12] was inactive. In addition, in assay [13], the call was inactive. Besides, the concentration at half-maximal activity (AC50) in assay [3] was 27.1 µM (active).

On to `CC(C)c1ccc2ncccc2c1`, for which the outcome in [1], in [2], in [4], in [5], in assay [6] and in assay [7] was inactive. For the same compound, the result in [8], in assay [16], in assay [9], in [10], in assay [11] and in assay [18] was inactive. In addition, the compound was called inactive in assay [13] and in assay [15]. For the same compound, in [3], the AC50 is 27.9 µM (active).

In the case of `C=Cc1ccc(OC(C)=O)cc1`, the result in assay [1], in assay [2], in [3], in assay [4], in [5] and in assay [6] was inactive. For the same compound, the outcome in assay [7], in assay [8], in assay [16], in assay [9], in assay [10] and in assay [11] was inactive. In addition, the call in [12], in assay [17] and in assay [14] was inactive. In addition, the AC50 was 31.6 µM (active) in assay [18] and 53.7 µM (active) in assay [13].

As to `CC1C(C)(C)C2=C(C(=O)CCC2)C1(C)C` (stereo not drawn), the outcome in assay [1], in assay [2], in [4], in assay [5], in [6] and in [7] was inactive. The outcome in assay [8], in [9], in assay [10], in assay [11], in assay [12] and in assay [17] was inactive. Further, the compound was classed as inactive in assay [14]. Moreover, the AC50 was 6.01 µM (active) in assay [3] and 11.5 µM (active) in assay [18].
